Reference: ChEMBL document CHEMBL3988442, “University of Dundee, Small-Polar-MMV Screening Library” (2021)
For some assays here: Potency and affinity values are given separately.

Key:
Set-up in all cases: scale not given: direction of the effect not stated beside the values
[1] = target: Protein translocase subunit SecA (Escherichia coli (strain K12)) (UniProt P10408); assay: Assay to Identify E. coli SecA ATPase Inhibitors; type: functional; conditions: 30 µM
[2] = target: T1, Ubiquitin-activating enzyme e1, putative (Leishmania donovani (strain BPK282A1)) (UniProt E9BSI1); assay: Leishmania donovani Ubiquitin Activating Enzyme (LdE1); type: functional; conditions: 30 µM
T1 sequence (whole entry): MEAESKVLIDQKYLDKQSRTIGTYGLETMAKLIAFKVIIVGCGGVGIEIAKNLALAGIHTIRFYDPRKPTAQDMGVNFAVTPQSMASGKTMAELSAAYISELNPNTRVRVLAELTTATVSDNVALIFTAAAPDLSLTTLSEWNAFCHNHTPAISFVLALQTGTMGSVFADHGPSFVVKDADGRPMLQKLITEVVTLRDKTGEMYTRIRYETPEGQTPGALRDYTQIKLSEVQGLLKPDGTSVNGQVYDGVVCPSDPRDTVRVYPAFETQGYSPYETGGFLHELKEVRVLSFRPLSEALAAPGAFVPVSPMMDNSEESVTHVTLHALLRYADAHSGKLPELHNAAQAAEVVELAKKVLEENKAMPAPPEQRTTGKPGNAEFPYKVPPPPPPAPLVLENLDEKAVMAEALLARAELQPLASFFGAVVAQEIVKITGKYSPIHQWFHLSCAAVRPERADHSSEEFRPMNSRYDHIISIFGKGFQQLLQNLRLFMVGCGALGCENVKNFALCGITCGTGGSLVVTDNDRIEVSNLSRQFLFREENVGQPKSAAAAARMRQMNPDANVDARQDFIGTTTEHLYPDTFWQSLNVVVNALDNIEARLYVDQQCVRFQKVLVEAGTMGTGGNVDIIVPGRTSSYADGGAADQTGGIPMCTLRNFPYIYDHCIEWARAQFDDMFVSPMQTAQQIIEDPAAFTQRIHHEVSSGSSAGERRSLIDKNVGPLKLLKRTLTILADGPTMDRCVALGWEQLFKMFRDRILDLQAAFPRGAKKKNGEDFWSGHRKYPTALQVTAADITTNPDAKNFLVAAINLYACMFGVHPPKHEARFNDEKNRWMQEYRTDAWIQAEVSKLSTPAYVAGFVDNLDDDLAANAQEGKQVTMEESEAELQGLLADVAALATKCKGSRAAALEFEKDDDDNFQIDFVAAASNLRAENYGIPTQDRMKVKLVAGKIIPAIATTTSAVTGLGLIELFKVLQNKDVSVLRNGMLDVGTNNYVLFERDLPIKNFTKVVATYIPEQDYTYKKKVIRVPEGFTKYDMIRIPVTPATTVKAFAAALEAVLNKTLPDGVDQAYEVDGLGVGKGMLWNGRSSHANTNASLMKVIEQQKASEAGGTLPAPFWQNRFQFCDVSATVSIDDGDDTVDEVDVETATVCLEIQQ

[3] = target: AMP-activated protein kinase, AMPK (Homo sapiens) (UniProt P54646+O43741+P54619+Q9UGJ0+Q9Y478+Q13131+Q9UGI9); assay: AMP-dependent Kinase enzyme assay. An in vitro enzyme assay that detects ADP turnover that is directly proportional to AMPK activity. This uses naive AMPK that is activated during the assay with MK-8722; type: functional; conditions: 30 µM
[4] = target: Sialic acid-binding Ig-like lectin 9 (Homo sapiens) (UniProt Q9Y336); assay: Hs-Siglec9 ALPHAscreen SOP 20170721; conditions: 10 µM
Chain of Sialic acid-binding Ig-like lectin 9 (Homo sapiens) (Q9Y336 whole entry): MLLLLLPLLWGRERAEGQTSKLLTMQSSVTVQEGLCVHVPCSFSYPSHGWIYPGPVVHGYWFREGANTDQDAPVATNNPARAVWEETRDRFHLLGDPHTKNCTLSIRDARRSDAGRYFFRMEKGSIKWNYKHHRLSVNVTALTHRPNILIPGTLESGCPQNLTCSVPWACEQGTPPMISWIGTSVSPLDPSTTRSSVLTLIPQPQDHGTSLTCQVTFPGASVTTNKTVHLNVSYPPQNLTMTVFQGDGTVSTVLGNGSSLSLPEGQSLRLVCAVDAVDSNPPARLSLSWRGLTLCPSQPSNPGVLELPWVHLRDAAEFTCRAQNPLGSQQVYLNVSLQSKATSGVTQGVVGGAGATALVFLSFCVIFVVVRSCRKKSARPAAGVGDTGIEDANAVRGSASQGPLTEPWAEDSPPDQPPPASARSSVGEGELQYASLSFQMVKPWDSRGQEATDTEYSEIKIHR

Trypanosoma cruzi = assay: Trypanosoma cruzi phosphomannomutase and mannose-1-phosphate guanylyltransferase assay; type: functional; conditions: 10 µM
[5] = target: T2, Arginase-2, mitochondrial (Homo sapiens) (UniProt P78540); assay: in vitro enzyme assay to detect the production of urea directly proportional to the activity of Arginase II; type: functional; conditions: 33.3 µM; note: in the data most compounds retested in dose-response had high values
T2 sequence (whole entry): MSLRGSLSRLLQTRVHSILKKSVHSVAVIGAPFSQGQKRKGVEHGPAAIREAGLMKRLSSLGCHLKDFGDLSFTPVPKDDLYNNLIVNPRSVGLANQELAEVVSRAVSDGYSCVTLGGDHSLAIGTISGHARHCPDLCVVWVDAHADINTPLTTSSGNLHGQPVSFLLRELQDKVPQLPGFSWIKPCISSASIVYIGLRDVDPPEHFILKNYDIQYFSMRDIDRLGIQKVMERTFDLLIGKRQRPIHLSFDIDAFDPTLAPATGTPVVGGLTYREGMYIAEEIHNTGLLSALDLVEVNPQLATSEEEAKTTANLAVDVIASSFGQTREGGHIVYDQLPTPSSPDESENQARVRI

[6] = target: T3, Proteasome subunit beta (Trypanosoma cruzi) (UniProt O96673); assay: Trypanosoma cruzi proteasome chymotrypsin-like activity (TcProtChymo) assay.; note: in the data most compounds retested in dose-response had high values; type: functional; conditions: 9.37 µM
T3 sequence (whole entry): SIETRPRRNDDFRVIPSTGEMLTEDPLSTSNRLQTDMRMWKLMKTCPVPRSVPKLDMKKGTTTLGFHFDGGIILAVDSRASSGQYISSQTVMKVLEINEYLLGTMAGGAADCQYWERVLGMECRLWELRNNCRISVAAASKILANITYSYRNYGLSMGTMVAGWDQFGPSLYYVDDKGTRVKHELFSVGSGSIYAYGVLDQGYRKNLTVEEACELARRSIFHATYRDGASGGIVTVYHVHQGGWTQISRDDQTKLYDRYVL

Homo sapiens = species: Homo sapiens; assay: To identify inhibition of the IFN signalling (Jak-Stat) pathway via expression of an eGFP reporter gene under the control of an IFN-stimulated response element (ISRE) containing MxA promoter.; type: functional; conditions: 30 µM
[7] = target: T4, Tyrosyl-tRNA synthetase, putative (Trypanosoma cruzi (strain CL Brener)) (UniProt Q4DSP6); assay: Trypanosoma cruzi tyrosyl tRNA synthetase (TcYRS) _High Tyrosine SOP; type: functional; conditions: 30 µM; note: in the data most compounds retested in dose-response had high values
T4 sequence (whole entry): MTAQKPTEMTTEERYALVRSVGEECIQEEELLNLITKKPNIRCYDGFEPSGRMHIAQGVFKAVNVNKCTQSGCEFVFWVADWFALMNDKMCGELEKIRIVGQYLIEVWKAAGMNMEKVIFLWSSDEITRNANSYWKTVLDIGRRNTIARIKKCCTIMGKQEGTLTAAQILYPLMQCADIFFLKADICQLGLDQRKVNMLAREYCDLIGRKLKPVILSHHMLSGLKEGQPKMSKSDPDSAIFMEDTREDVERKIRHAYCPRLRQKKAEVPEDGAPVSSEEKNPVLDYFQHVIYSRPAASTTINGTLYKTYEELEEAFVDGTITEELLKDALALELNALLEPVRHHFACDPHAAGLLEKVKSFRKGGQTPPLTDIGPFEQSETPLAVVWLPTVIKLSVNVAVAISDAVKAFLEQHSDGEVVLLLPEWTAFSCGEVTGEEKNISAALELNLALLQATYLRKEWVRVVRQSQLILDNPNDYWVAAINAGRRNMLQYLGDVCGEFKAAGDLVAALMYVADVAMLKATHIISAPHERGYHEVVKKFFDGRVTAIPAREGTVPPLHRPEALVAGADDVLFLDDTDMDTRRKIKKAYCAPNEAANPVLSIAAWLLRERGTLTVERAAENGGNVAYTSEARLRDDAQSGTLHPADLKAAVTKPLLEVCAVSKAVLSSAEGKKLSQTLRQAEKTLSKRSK

[8] = target: T4, Tyrosyl-tRNA synthetase, putative (Trypanosoma cruzi (strain CL Brener)); assay: Trypanosoma cruzi tyrosyl tRNA synthetase (TcYRS) SOP; type: functional; conditions: 30 µM
[9] = target: Chromo domain-containing protein 1 (Saccharomyces cerevisiae (strain ATCC 204508 / S288c) (Baker's yeast)) (UniProt P32657); assay: ScCHD-1 Enzyme Inhibition Assay; type: functional; conditions: 30 µM; note: in the data most compounds retested in dose-response had high values
Chain of Chromo domain-containing protein 1 (Saccharomyces cerevisiae (strain ATCC 204508 / S288c) (Baker's yeast)) (P32657 whole entry, the tested form may be a part): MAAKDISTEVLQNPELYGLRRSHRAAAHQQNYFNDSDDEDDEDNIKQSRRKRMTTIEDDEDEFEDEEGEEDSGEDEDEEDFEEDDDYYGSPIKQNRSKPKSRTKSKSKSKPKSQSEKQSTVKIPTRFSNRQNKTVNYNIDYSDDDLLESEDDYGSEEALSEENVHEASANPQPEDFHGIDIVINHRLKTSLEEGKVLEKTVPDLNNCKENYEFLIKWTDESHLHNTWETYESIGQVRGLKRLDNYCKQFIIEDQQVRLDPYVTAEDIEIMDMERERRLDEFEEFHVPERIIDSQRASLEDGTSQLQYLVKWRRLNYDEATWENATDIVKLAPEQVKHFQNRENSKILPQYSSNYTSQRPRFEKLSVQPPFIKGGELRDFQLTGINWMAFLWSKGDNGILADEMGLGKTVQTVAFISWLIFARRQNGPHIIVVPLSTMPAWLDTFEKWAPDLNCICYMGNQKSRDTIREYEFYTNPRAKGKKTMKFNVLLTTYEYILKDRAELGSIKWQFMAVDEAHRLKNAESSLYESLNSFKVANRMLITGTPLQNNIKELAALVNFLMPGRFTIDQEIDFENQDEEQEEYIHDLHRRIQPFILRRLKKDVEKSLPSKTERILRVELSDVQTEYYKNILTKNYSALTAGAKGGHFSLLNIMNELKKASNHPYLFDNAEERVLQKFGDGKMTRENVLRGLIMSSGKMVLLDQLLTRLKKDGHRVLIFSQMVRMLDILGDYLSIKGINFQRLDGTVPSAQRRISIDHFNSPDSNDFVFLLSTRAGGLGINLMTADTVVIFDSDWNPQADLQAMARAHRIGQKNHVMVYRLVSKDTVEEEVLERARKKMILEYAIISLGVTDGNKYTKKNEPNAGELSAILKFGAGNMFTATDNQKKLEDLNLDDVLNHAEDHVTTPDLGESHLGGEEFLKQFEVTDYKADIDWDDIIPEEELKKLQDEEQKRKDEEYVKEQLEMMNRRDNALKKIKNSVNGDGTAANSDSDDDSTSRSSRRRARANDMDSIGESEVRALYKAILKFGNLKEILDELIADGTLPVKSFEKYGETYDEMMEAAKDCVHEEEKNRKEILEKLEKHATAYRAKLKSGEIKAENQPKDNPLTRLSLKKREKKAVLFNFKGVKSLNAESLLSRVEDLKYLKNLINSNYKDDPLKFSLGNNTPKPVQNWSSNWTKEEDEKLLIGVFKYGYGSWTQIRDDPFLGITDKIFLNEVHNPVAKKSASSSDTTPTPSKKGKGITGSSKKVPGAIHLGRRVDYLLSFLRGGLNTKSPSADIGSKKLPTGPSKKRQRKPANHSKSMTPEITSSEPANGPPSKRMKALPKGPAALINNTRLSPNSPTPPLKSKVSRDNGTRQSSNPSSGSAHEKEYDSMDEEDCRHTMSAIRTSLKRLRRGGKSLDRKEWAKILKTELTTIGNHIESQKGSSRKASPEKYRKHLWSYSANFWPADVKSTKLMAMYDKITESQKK

Chain of Protein translocase subunit SecA (Escherichia coli (strain K12)) (P10408 whole entry): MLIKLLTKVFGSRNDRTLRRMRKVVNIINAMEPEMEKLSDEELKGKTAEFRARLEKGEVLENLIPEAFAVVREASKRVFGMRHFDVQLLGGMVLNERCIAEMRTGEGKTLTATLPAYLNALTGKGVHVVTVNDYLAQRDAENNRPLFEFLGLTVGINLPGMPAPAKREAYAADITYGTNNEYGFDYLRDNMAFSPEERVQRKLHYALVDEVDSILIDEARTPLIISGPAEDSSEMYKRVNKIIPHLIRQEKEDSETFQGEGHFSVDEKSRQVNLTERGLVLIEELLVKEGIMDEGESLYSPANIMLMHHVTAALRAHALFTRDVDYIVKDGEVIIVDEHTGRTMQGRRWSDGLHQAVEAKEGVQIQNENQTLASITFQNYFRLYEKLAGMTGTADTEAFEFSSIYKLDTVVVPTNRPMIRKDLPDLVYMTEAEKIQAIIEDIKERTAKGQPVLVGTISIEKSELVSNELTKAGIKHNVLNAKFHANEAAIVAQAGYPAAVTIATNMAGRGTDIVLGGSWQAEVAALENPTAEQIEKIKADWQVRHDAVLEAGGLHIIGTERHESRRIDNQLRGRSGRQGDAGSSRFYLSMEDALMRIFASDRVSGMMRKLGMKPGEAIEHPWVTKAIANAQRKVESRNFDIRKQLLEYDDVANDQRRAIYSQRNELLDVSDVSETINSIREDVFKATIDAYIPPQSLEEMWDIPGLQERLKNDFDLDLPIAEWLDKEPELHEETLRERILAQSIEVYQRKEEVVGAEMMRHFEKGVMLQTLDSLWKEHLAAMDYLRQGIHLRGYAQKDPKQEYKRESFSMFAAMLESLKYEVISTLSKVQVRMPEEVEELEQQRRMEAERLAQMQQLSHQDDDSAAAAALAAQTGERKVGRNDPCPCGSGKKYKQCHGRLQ

Row | Structure (SMILES) | Percent Effect [1] [%] | Percent Effect [2] [%] | Percent Effect [3] [%] | Percent Effect [4] [%] | Percent Effect (Trypanosoma cruzi) [%] | Percent Effect [5] [%] | Percent Effect [6] [%] | Percent Effect (Homo sapiens) [%] | Percent Effect [7] [%] | Percent Effect [8] [%] | Percent Effect [9] [%]
1 | CC(c1nc(C2CC2)no1)N1CCN(c2ccc(C#N)cn2)CC1 (configuration not stated) | 0.926 | 2.63 | 8.14 | 5.94 | -4.58 | -4.73 | 13.7 | 10.8 | 2.13 | 7.79 | -2.39
2 | Cc1cnn(CC2CCCCN2CC(=O)NCc2ccccn2)c1 (configuration not stated) | -2.64 | -2.63 | 6.62 | 0.337 | 7.11 | -1.18 | 17.4 | -2.67 | 5.32 | 5.2 | -0.694
3 | c1ccc(OCC2CC3(CCN(c4ncccn4)CC3)CO2)nc1 (configuration not stated) | -0.807 | 1.33 | 3.04 | -2.52 | -1.57 | -5.46 | 10.9 | 14 | 0 | -2.56 | -5.94
4 | COC(=O)C(NC(=O)C(C)C)c1cc(F)ccc1F (configuration not stated) | -3.03 | 10.4 | 3.19 | 15.7 | -2.43 | 7.12 | 3.38 | 22.8 | 2.91 | 9.76 | -4.93
5 | CN(C)CCNC(=O)c1cc(-c2cnc(N3CCCC3)nc2)cn1C | -6.55 | 5.33 | 9.86 | -3.71 | -0.197 | -1.17 | 0.0881 | 45.6 | 0 | -6.41 | -10.7
6 | OCCn1cc(CN2CCN(CCOc3ccccc3F)CC2)cn1 | -9.62 | 0 | 7.1 | 3.17 | -5.48 | 2.03 | 4.49 | 11.7 | -2.97 | -8.54 | 11.3
7 | Cc1ccc(-c2cc(N)c(=O)n(CC(=O)NC3CCCCC3)n2)s1 | -4.68 | 6.76 | 14.2 | 4.48 | -4.74 | 4.41 | 8.42 | 15.6 | 1.07 | 6.49 | -8.72
8 | CN1N=C(C(=O)NCc2ccc3c(c2)CCCN3C)CCC1=O | -4.45 | 8.86 | 30.5 | -1.03 | 4.41 | 0.215 | 21.4 | 0.664 | 6.25 | 10.1 | -23
9 | CC(C)c1ncncc1C(=O)N1CCCN(Cc2cccs2)CC1 | -1.81 | 16.2 | -2.92 | -2.71 | 8.08 | -6.47 | 6.46 | 5.27 | 6.93 | 18.3 | -5.18
10 | Cc1nc(C)n(CC2CCCCN2CC(=O)Nc2ccncc2)n1 (configuration not stated) | 1.21 | 23.4 | -4.4 | -2.19 | -9.74 | 3.56 | 8.11 | 27.5 | 5.83 | -2.44 | -9.59
11 | CC(NC(=O)CSCC(=O)Nc1ccccc1)c1ccccc1 (configuration not stated) | -1.97 | 2.63 | -2 | -3.2 | -0.654 | 1.08 | -0.761 | -13.7 | 3.45 | 3.7 | 8.03
12 | Cn1cc(CN2CCC3(CCCN(Cc4ccccn4)C3)CC2)cn1 | -1.45 | -5.48 | -0.391 | 0.486 | 2.98 | 1.2 | 4.54 | -10.8 | 3.12 | 1.24 | 3.63
13 | O=C(Nc1cn[nH]c1)c1ccc(O)nc1 | -0.619 | 13.2 | 4.46 | 12.7 | 2.82 | -0.766 | 5.68 | 1.45 | 8.33 | 21.9 | -8.54
14 | CCOc1ccccc1Nc1nc2c(C)nn(C)c2c(=O)n1C | -4.55 | 20.8 | 1.12 | 10.9 | 3.64 | 6.9 | 10.7 | -5.39 | 8.6 | 18.5 | -6.44
15 | CC(C)c1ccc(OCCC(=O)N2CCC(CC(N)=O)CC2)cc1 | -3.21 | 5.26 | 5.06 | 6.24 | 6.58 | -2.68 | 11 | 5.75 | 4.41 | 12.2 | -9.8
16 | CN(Cc1nnc(C2CC2)n1C)C1CCN(CCc2cccs2)C1 (configuration not stated) | -0.668 | 5.48 | -3.64 | 3.02 | 8.33 | 0 | 15.5 | -8.16 | 2.08 | 6.17 | -3.22
17 | O=C(COCc1ccccc1)N1CCCC(n2cncn2)C1 (configuration not stated) | -4.9 | 16.2 | -5.92 | 0.0525 | 1.79 | -2.4 | 7.57 | 11.4 | 6.4 | 18.5 | -4.59
18 | Cc1nn2c(N3CCC(O)CC3)cc(-c3ccccc3)nc2c1C | -3.77 | 5.48 | -0.844 | 1.98 | -3.57 | -3.99 | 11 | 16 | 5.21 | 13.6 | -5.15
19 | CN(Cc1ccccc1)CC1(O)CCCN(CC(C)(C)C)C1=O (configuration not stated) | -2.06 | 6.94 | -11.8 | 18.9 | 5.15 | -1.77 | 1.4 | -1.36 | 3.16 | 0 | -0.279
20 | COc1ccc(NC(=O)NC(C)c2nc[nH]n2)cc1 (configuration not stated) | -1.78 | 8.11 | -0.122 | 9.35 | 3.03 | 19.6 | 17.9 | -13.4 | 0 | 11.1 | -3.04
21 | CCOC(=O)c1sc2ccsc2c1CNC(=O)CC | -4.75 | 16.2 | -8.58 | 18.5 | 7.15 | -0.185 | 1.44 | 19 | 4.95 | 13.4 | 38.4
22 | O=C(COc1coc(CN2CCOCC2)cc1=O)c1ccc(Cl)cc1 | -3.55 | 2.63 | 5.88 | 11 | -2.04 | -11.8 | 12 | 20.8 | -1.06 | 0 | -0.42
